CCHF vOTU inh: CCHFV vOTU protease inhibition | AID 651958 | inhibition, % at 11.5 µM | 0.55% of 370,000 active | Pep-AMC fluorescence; in the data active means inhibition above about 30%
PrPC TRFRET: inhibitors of human cell surface prion protein PrPC | 0.43% of 370,000 active | P04156 | inhibition, % at 13.8 µM | TR-FRET read-out; in the data active means inhibition above about 24%
Yp Topo-I inh: inhibitors of Yersinia pestis topoisomerase I. Y. pestis Topo-I cleavage product accumulation, plate reader. activity, % at 10 µM. 0.064% of 360,000 active. AID 504884; in the data active means activity above about 50%, passing the limit was not always enough
Vc quorum ag: inducers of Vibrio cholerae quorum light production without autoinducers | activation, % at 18.7 µM | V. cholerae BH1578 lux reporter, luminescence, 6 h | 0.16% of 350,000 active; in the data active means activation mostly above about 9.7%, no sharp cut-off
PrPC TRFRET cf: cell surface PrPC inhibition, TR-FRET confirmation | shares compounds with PrPC TRFRET | cell surface PrPC level | inhibition, % at 13.8 µM | 65% of 1,500 active | AID 743200; in the data active means inhibition above about 25%
LD9 tox: LD9 cell cytotoxicity, PrPc inhibitor counter-screen | AID 743201 | 29% of 1,500 active | inhibition, % at 13.8 µM | shares compounds with PrPC TRFRET | LD9 cells cytotoxicity, luminescence viability; in the data active means inhibition above about 9.5%
Each line names hits and unclear results; the compound was inactive in the other large screens (follow-up assays come after a bar, where shown). Most compounds without a hit are left out; they make up all but 1.1% or so of the library.

O=C(Nc1ccccc1)C1Cc2c(-c3cccc(F)c3)ccnc2O1 (stereo not drawn)	none
Cn1c(=O)cc(SCC(=O)N2CCC3(CC2)OCCO3)c2ccccc21	none
CC1CN(c2ccc(Cl)cc2)c2nc3c(c(=O)[nH]c(=O)n3C)n2C1 (stereo not drawn)	PrPC TRFRET 38 | PrPC TRFRET cf inactive | LD9 tox inactive
COc1cccc(NC2c3ccccc3C(=O)N2Cc2ccccc2Cl)c1 (stereo not drawn)	PrPC TRFRET 29 | PrPC TRFRET cf inactive | LD9 tox inactive
CCOC(=O)c1sc2ncnc(NCc3ccco3)c2c1C	PrPC TRFRET 24.5 | PrPC TRFRET cf inactive | LD9 tox 14.8
CNc1nc(-c2ccccn2)nnc1-c1ccccc1	none
CN1C2=NC(c3ccc4ccccc4c3)CC(=O)N2/C(=C\c2ccccc2)C1c1ccccc1C(F)(F)F (stereo not drawn)	none (no result: CCHF vOTU inh, Yp Topo-I inh, Vc quorum ag)
Cc1ccc(C(=O)Nc2nc(-c3ccccn3)cs2)cc1S(=O)(=O)N1CCOCC1	PrPC TRFRET 24.6 | PrPC TRFRET cf inactive | LD9 tox inactive
O=C(O)c1ccccc1Nc1ccccc1C(=O)O	none
COC(=O)c1cc(Br)c(=O)n(-c2nccs2)c1	PrPC TRFRET 49 | PrPC TRFRET cf 94 | LD9 tox inactive
Cc1cc(C)cc(-n2ccnc2SCC(=O)Nc2ccc3c(c2)OCCO3)c1	none
COc1ccc(NC(=O)c2c(N)no[n+]2[O-])c(OC)c1	none
CN=C(Nc1cccc(Cl)c1)SC1CC(=O)N(c2ccc(OC)cc2)C1=O (stereo not drawn)	PrPC TRFRET 30 | PrPC TRFRET cf inactive | LD9 tox inactive
COc1ccccc1OCC(=O)OC/C(O)=C(\C#N)c1nc2ccccc2[nH]1	PrPC TRFRET 30.8 | PrPC TRFRET cf 54.5 | LD9 tox 63.8
O=C(O)C(O)(c1ccccc1)C1CCCC1 (stereo not drawn)	none
CC(C)c1ccc(NC(=O)C2CCCN(S(=O)(=O)c3ccc4c(c3)C(C)(C)C(=O)N4C)C2)cc1 (stereo not drawn)	PrPC TRFRET 79 | PrPC TRFRET cf 73 | LD9 tox inactive
Cc1cc(C)cc(CC(Cc2nc3ccccc3[nH]2)c2nc3ccccc3[nH]2)c1 (stereo not drawn)	PrPC TRFRET 28 | PrPC TRFRET cf 30 | LD9 tox inactive
Cc1c(C(=O)NCc2cccnc2)sc2nc(-c3ccccc3)cn12	PrPC TRFRET 28 | PrPC TRFRET cf inactive | LD9 tox inactive
COc1ccc(/C=C/c2cccc[n+]2C)c(O)c1	none
O=c1oc2ccccc2c(O)c1[C@H]1c2ccc(O)cc2Oc2c1c(=O)oc1ccccc21	PrPC TRFRET 41.5 | PrPC TRFRET cf 56.6 | LD9 tox inactive
O=C1C(Nc2ccccc2)=C/C(=N/S(=O)(=O)c2cccs2)c2ccccc21	none (no result: CCHF vOTU inh, PrPC TRFRET)
O=C1CCCN1C(=O)CSc1ccc2ccccc2n1	PrPC TRFRET 41 | PrPC TRFRET cf 52 | LD9 tox inactive
COc1cc(Cl)c(CN2CCCC(CO)(Cc3ccccc3)C2)cc1OC (stereo not drawn)	none
CN1C(=O)C(C)(C)c2cc(S(=O)(=O)N3CCCC(C(=O)Nc4ccc(Cl)cc4)C3)ccc21 (stereo not drawn)	PrPC TRFRET 81 | PrPC TRFRET cf 73 | LD9 tox inactive
NC(=O)c1cc(NC(=O)CCc2nc3ccccc3s2)cc(C(N)=O)c1	PrPC TRFRET 37 | PrPC TRFRET cf 31 | LD9 tox inactive
COc1cccc(NC(=O)NC2CCCCN(Cc3ccc(C)cc3)C2=O)c1 (stereo not drawn)	PrPC TRFRET 25 (no result: Yp Topo-I inh, Vc quorum ag) | PrPC TRFRET cf inactive | LD9 tox inactive
Cc1ccc(Oc2ccc(OCC(=O)NC(CC(C)C)C(=O)O)cc2)cc1 (stereo not drawn)	none
CCOc1cccc(CNn2cnnc2)c1OCc1ccccc1Cl	none (no result: Vc quorum ag)
CCc1nc2ccc(C(=O)Nc3cccc(OCC(=O)N(C)C)c3)cn2c1N(CCN(C)C)CC1CC1	none
Cc1cc2ccccc2n1CCNC(=O)C(C)Oc1ccccc1 (stereo not drawn)	PrPC TRFRET 41 | PrPC TRFRET cf 30 | LD9 tox inactive
CCOc1ccc(-n2nc3c(SCCN4CCCC4)nnc(C)c3c2C)cc1	PrPC TRFRET 55 | PrPC TRFRET cf 74 | LD9 tox inactive
COC(=O)c1ccc(CNC(=O)c2cc(S(=O)(=O)NCc3ccccc3)ccc2C)cc1	none
N#Cc1c(SCC(=O)Nc2nncs2)sc2c(O)cc(=O)[nH]c12	PrPC TRFRET 27 | PrPC TRFRET cf inactive | LD9 tox inactive
CCOc1ccc(NC(=O)C2CCN(S(=O)(=O)c3ccc4c(c3)C(C)(C)C(=O)N4C)CC2)cc1	none
CCc1cc2cccc(C)c2nc1SCC(=O)Nc1nonc1C	PrPC TRFRET 30.6 | PrPC TRFRET cf 35.2 | LD9 tox inactive
CCN1/C(=C/c2ccc3cccc(C)c3[n+]2CC)Sc2ccccc21	PrPC TRFRET 28 | PrPC TRFRET cf 36 | LD9 tox 54
Cc1nn(-c2ccccc2)c2sc(C(=O)NCc3ccc(F)cc3)cc12	none (no result: Yp Topo-I inh, Vc quorum ag)
CCOc1cc(/C=N/Nc2ncnc(Cl)c2N)ccc1O	none
Cc1cc(C(=O)O)cc(S(=O)(=O)NNC(=O)c2cccs2)c1C	PrPC TRFRET 42.0 | PrPC TRFRET cf inactive | LD9 tox inactive
CCN(CC(=O)NC(C)C)C(=O)c1ccc(Cl)cc1	none
CC(=O)NCCn1c(SCC#N)nc2ccccc2c1=O	none
CCCCn1c2nc3ccccc3nc2c2c(=N)oc(C)nc21	none
C=CCn1c(=O)c2ccccc2n2c(SCC(N)=O)nnc12	PrPC TRFRET 35.8 | PrPC TRFRET cf 35.5 | LD9 tox inactive
CC(=O)c1c(C)[nH]c(C(=O)CSc2nnc(N)s2)c1C	PrPC TRFRET 30 | PrPC TRFRET cf 30 | LD9 tox inactive
COc1ccc(C(=O)/C=C(\C)Nc2ccc(NC(C)=O)cc2)cc1	none
Cc1ccc(CSCc2nc3ccccc3[nH]2)cc1	none
Cc1cc(C(=O)NCCCN2CCN(C3CCCCC3)CC2)n(-c2ccccc2)n1	none
Cn1c(=O)cc(OCCCC(=O)Nc2cc(-c3cn[nH]c3)ccn2)c2ccccc21	PrPC TRFRET 35 (no result: CCHF vOTU inh, Yp Topo-I inh, Vc quorum ag) | PrPC TRFRET cf 41 | LD9 tox 24
Nc1nc(Nc2ccccc2)nc(C(F)(F)F)n1	none
O=P(CCN1CCCCC1)(c1ccccc1)c1ccccc1	none
CC(=O)Nc1sc2c(c1-c1nc3ccccc3s1)CCCN(C(C)C)C2	PrPC TRFRET 37.6 (no result: CCHF vOTU inh, Yp Topo-I inh, Vc quorum ag) | PrPC TRFRET cf 30.2 | LD9 tox 33.4
CC(C)(C)c1ccc(CNc2nc(-c3ccccn3)nnc2-c2ccccc2)cc1	PrPC TRFRET 24 (no result: CCHF vOTU inh, Yp Topo-I inh, Vc quorum ag) | PrPC TRFRET cf 38 | LD9 tox 33
O=C(Cn1cncn1)N/N=C/c1ccncc1	none
Cc1ccc2[nH]c(=O)c(CN(CC3CCCO3)S(=O)(=O)c3c(C)ccc4nsnc34)cc2c1 (stereo not drawn)	none
CCc1c(C)nc(N)nc1OCC(F)(F)C(F)F	none
O=C(CSc1ccc2ccccc2n1)N/N=C/c1ccc(O)cc1	PrPC TRFRET 25 | PrPC TRFRET cf inactive | LD9 tox inactive
Cc1sc2ncn(CC(=O)NCc3ccccn3)c(=O)c2c1S(=O)(=O)N1CCOCC1	none
O=C(Nc1ccc2c(c1)OCO2)c1ccc(Br)c(S(=O)(=O)N2CCCC2)c1	PrPC TRFRET 24.6 | PrPC TRFRET cf inactive | LD9 tox inactive

Screens deposited in PubChem by several laboratories.
